Assay outcomes deposited in PubChem by several laboratories.
In the library only some 1.6% were active in any assay of this set; here they are far more common.
PABP FP inh – PABP-poly(A) binding inhibition | PABP-poly(A) RNA binding, fluorescence polarization | calls only at 35 µM | hit rate 1% among 290,000;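 also: calls also rest on retests at 20 µM and on dose response follow-up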
PERK inhibitor – blocks human PERK kinase | CHO PERK-DD fusion, SEAP luminescence translation reporter | Q9NZJ5 | inhibition, % at 5.6 µM | hit rate 0.17% among 220,000;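 active = inhibition above the mean inhibition of all tested compounds plus 3 SD, set separately per screening campaign, cut at about 2.9% in these data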;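 also: PERK kinase domain activated by AP20187 dimerizer at 100 nM; 0% = DMSO with dimerizer and 100% = rapamycin at 8.4 µM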
eIF4E 4G PPI – blocks eIF4E binding to eIF4G | P63073+Q04637 | TR-FRET eIF4E-eIF4GI(517-606) binding, 2 h | inhibition, % at 21.7 µM | hit rate 0.37% among 220,000 | AID 782;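 active = inhibition above about 30%, limit read from the data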;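 also: 0% = full FRET control wells and 100% = background wells lacking eIF4GI fragment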
MLLE-PAM2 inh – inhibitors of microRNA-mediated deadenylation, human PABP1 MLLE binding; GST-MLLE / FITC-PAM2 fluorescence polarization; P11940; hit rate 0.36% among 360,000; inhibition, % at 20 µM; in the data active = inhibition above about 35%, passing the limit was not always enough;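 also: plate controls were DMSO wells with GST-MLLE for no effect and wells lacking GST-MLLE protein for full effect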
eIF4H inh – inhibitors of RNA binding by human eIF4H; AID 2012; inhibition, % at 35 µM; Q15056; eIF4H fluorescence polarization binding assay; hit rate 0.94% among 290,000;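 also: calls also rest on retests at 20 µM and on dose response follow-up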
The depositor's hits bear a star; ! = a repeat was not active. Unless noted, no rule for the calls is given here.

What do the screens show for `Cc1ccc(NC(=O)CSCc2cc(=O)n3cc(C)sc3n2)cc1`?
PABP FP inh: inactive; MLLE-PAM2 inh: 9; eIF4H inh: -9

What do the screens show for `O=C(NC(=S)Nc1ccc2c(c1)OCCO2)c1cccc(Br)c1`?
PABP FP inh: inactive; PERK inhibitor: -1; eIF4E 4G PPI: -8; MLLE-PAM2 inh: 40*; eIF4H inh: 0

How did O=C(O)c1ccc(O)c(N2C(=O)Nc3ccccc3N2O)c1 do in these assays?
PABP FP inh: active; PERK inhibitor: 1; eIF4E 4G PPI: 2; MLLE-PAM2 inh: -10; eIF4H inh: 53*

What do the screens show for `CC(=O)Nc1cccc(/C(C)=N/NC(=O)c2ccc(O)cc2)c1`?
PABP FP inh: inactive; PERK inhibitor: 0; eIF4E 4G PPI: -4; MLLE-PAM2 inh: 0; eIF4H inh: active

How did O=C(O)c1cc(-c2ccco2)nc2cc3ccccc3cc12 do in these assays?
PABP FP inh: active; PERK inhibitor: 2; eIF4E 4G PPI: 0; MLLE-PAM2 inh: -3; eIF4H inh: 100*

How did O=C(Nc1ccc2c(c1)OCO2)C1CCN(C(=O)c2ccc([N+](=O)[O-])cc2)CC1 do in these assays?
PABP FP inh: inactive; PERK inhibitor: 0; eIF4E 4G PPI: 0; MLLE-PAM2 inh: 12; eIF4H inh: 4

Results for CC(=O)Nc1ccc(C(=S)NCC2(N(C)C)CCCCC2)cc1 ?
PABP FP inh: active; PERK inhibitor: 0; eIF4E 4G PPI: 1; MLLE-PAM2 inh: 13; eIF4H inh: active

Results for CCC(C)[C@H](NS(=O)(=O)c1ccc(C)cc1)C(=O)N1CCC(C(=O)N[C@@H](Cc2ccccc2)C(=O)O)CC1 (some centres undefined) ?
PABP FP inh: inactive; MLLE-PAM2 inh: 11; eIF4H inh: 4

What do the screens show for `Cc1cc(/C=N/Nc2ccc([N+](=O)[O-])cn2)c(C)n1-c1ccccc1`?
PABP FP inh: inactive; PERK inhibitor: -1; eIF4E 4G PPI: -27; MLLE-PAM2 inh: -40; eIF4H inh: 3

Results for Nc1nc(-c2ccc(Cl)cc2Cl)cn1N ?
PABP FP inh: inactive; PERK inhibitor: 3.1*; eIF4E 4G PPI: -2; MLLE-PAM2 inh: -17; eIF4H inh: 1

What do the screens show for `O=C(N/N=C/c1cc(Br)c(Br)o1)c1ccc2c(c1)OCCO2`?
PABP FP inh: active; PERK inhibitor: 2; eIF4E 4G PPI: 17; MLLE-PAM2 inh: -52; eIF4H inh: 76*

What do the screens show for `Fc1ccc(NCc2nnc(SCc3nnc(-c4ccccc4)o3)n2Cc2ccccc2)cc1`?
PABP FP inh: inactive; PERK inhibitor: 0; eIF4E 4G PPI: -7; MLLE-PAM2 inh: -57; eIF4H inh: 58*

What do the screens show for `CSc1cccc(NC(=O)/C=C/c2ccco2)c1`?
PABP FP inh: active; PERK inhibitor: 1; eIF4E 4G PPI: 8; MLLE-PAM2 inh: -3; eIF4H inh: 57*

Results for COc1ccc(S(=O)(=O)N(C)C2(C)CCS(=O)(=O)C2)cc1OC (centres undefined) ?
MLLE-PAM2 inh: -5

How did N#Cc1c(-c2cccc(Cl)c2)[nH]c(=S)[nH]c1=O do in these assays?
PABP FP inh: inactive; PERK inhibitor: 0; eIF4E 4G PPI: -3; MLLE-PAM2 inh: 53*; eIF4H inh: 0

Results for O=C(O)CCNC1CCCCC1 ?
PABP FP inh: inactive; PERK inhibitor: 0; eIF4E 4G PPI: -13; MLLE-PAM2 inh: 3; eIF4H inh: -6

Results for Cc1ccc2ncccc2c1NC(=S)NC(=O)c1ccccc1 ?
PABP FP inh: inactive; PERK inhibitor: 0; eIF4E 4G PPI: -3; MLLE-PAM2 inh: 42*; eIF4H inh: 3

How did O=C(O)CSc1cc(NS(=O)(=O)c2cccc([N+](=O)[O-])c2)c2ccccc2c1O do in these assays?
PABP FP inh: inactive; PERK inhibitor: 0; eIF4E 4G PPI: 24; MLLE-PAM2 inh: 43*; eIF4H inh: -6

How did CSC1=N/C(=C\c2ccc(Br)o2)C(=O)S1 do in these assays?
PABP FP inh: active; PERK inhibitor: 0; eIF4E 4G PPI: 12; MLLE-PAM2 inh: 0; eIF4H inh: 57*

Results for O=C(COc1ccccc1C(=O)N/N=C\c1ccc(O)c(O)c1)N/N=C/c1ccc(O)c(O)c1 ?
PABP FP inh: active; PERK inhibitor: 2; eIF4E 4G PPI: 3; MLLE-PAM2 inh: 5; eIF4H inh: 74*

How did O=C(Cc1c[nH]c2ccccc12)Nc1ccc(N2CCOCC2)cc1 do in these assays?
PABP FP inh: inactive; PERK inhibitor: 2; eIF4E 4G PPI: 1; MLLE-PAM2 inh: -18; eIF4H inh: 0

How did COc1ccc(C2c3cc(OC)c(OC)cc3CCN2C(=O)c2ccccc2)cc1OC (centres undefined) do in these assays?
PABP FP inh: inactive; MLLE-PAM2 inh: 13; eIF4H inh: -6

How did COc1ccccc1CN(C)C(=O)c1cccc(S(=O)(=O)N2CCCc3ccccc32)c1 do in these assays?
MLLE-PAM2 inh: 2

What do the screens show for `CCc1cc2ccc(C)cc2nc1SCC(=O)NC1CCCC1`?
PABP FP inh: inactive; MLLE-PAM2 inh: 3; eIF4H inh: -6

How did Cc1ccc2cccc(Oc3ccc([N+](=O)[O-])cc3[N+](=O)[O-])c2n1 do in these assays?
PABP FP inh: inactive; PERK inhibitor: 1; eIF4E 4G PPI: 6; MLLE-PAM2 inh: 10; eIF4H inh: 6

How did Cc1cccc2nc(CSCc3ccco3)cn12 do in these assays?
PABP FP inh: active; PERK inhibitor: 0; eIF4E 4G PPI: 0; MLLE-PAM2 inh: 44*; eIF4H inh: 76*

How did Cc1cccn2c(=O)c(C=O)c(N3CCN(c4ccc(F)cc4)CC3)nc12 do in these assays?
PABP FP inh: active; PERK inhibitor: 1; eIF4E 4G PPI: -3; MLLE-PAM2 inh: 6; eIF4H inh: 96*

What do the screens show for `N#Cc1ccc(C(=O)N/N=C/c2cn(CC(=O)O)c3ccccc23)c(F)c1`?
PABP FP inh: inactive; PERK inhibitor: 0; eIF4E 4G PPI: 2; MLLE-PAM2 inh: -127; eIF4H inh: 1

Results for CN(CC(=O)Nc1ccc(F)cc1)C(=O)CSc1ncccn1 ?
MLLE-PAM2 inh: -11

How did C/C(=N\Nc1ccc(C(=O)O)cc1)c1ccc2c(c1)Nc1ccccc1S2 do in these assays?
PABP FP inh: active; PERK inhibitor: 2; eIF4E 4G PPI: 12; MLLE-PAM2 inh: 7; eIF4H inh: 84*

How did O=C1C=CC(=O)c2c(O)c(N3CCN(CCO)CC3)c(Cl)c(O)c21 do in these assays?
MLLE-PAM2 inh: 91*

How did Cn1cc(/C=N/NC(=O)c2ccc(C#N)cc2F)c2ccccc21 do in these assays?
PABP FP inh: active; PERK inhibitor: 0; eIF4E 4G PPI: 1; MLLE-PAM2 inh: 3; eIF4H inh: 4

Results for CCCNC(=O)c1ccc2c(=O)c(O)c(-c3cccc(Br)c3)[nH]c2c1 ?
PABP FP inh: inactive; eIF4E 4G PPI: -9; MLLE-PAM2 inh: 8; eIF4H inh: 18

Results for Cc1nn(C)c(C)c1N1C(=O)c2cccc3c(Br)ccc(c23)C1=O ?
PABP FP inh: inactive; PERK inhibitor: 0; eIF4E 4G PPI: 4; MLLE-PAM2 inh: 16; eIF4H inh: 14
